PubChem BioAssay (NCATS)
Results filed as inconclusive are left out. Calls of active or inactive are those of the source. Calls come from the whole dose curve; as a rule, active = well fitted curve in the direction sought with a large enough effect; inconclusive = small, poorly fitted or top-dose-only effect, or another doubt; inactive = no such curve, though single readings can be large; an effect the other way counts as inactive or inconclusive.

How the values were obtained:
[1] = test system: MCC-13; assay: qHTS assay to identify novel small-molecules to repurpose for Merkel cell carcinoma treatment (AID 1296009); details: MCC and control cell lines, CellTiter-Glo viability, 72 h; series mostly up to 46 µM; note: nearly all actives have a fitted effect of over 60% in size
Method in brief: (§1)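 Cell viability, measured as CellTiter-Glo luminescence, was normalized between DMSO and no-cell wells. The cells had been exposed to 8- or 11-point compound dilutions for 72 hr at 37 degree celsius.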

[2] = test system: MKL-2; assay: as above; details: MCC and control cell lines, CellTiter-Glo viability, 72 h; series mostly up to 46 µM
Method in brief: as §1

[3] = test system: UISO; assay: as above; details: MCC and control cell lines, CellTiter-Glo viability, 72 h; series mostly up to 46 µM
Method in brief: as §1

[4] = test system: MKL-1; assay: as above; details: MCC and control cell lines, CellTiter-Glo viability, 72 h; series mostly up to 46 µM
Method in brief: as §1

[5] = test system: WaGa; assay: as above; details: MCC and control cell lines, CellTiter-Glo viability, 72 h; series mostly up to 46 µM
Method in brief: as §1

[6] = test system: CASKI; assay: Primary qHTS to identify gynecologic anti-cancer compounds using libraries of approved drugs and bioactive compounds (AID 1345084); details: Gynecologic cancer cell panel viability, ATPlite luminescence, 48 h; series mostly up to 57.5 µM; note: nearly all actives have a fitted effect of over 55% in size
Method in brief: (§2)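 Five-concentration response, 48 h; readout is ATP-driven luciferase luminescence.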

[7] = test system: Es-2; assay: as above; details: Gynecologic cancer cell panel viability, ATPlite luminescence, 48 h; series mostly up to 57.5 µM
Method in brief: as §2

[8] = test system: HeLa; assay: as above; details: Gynecologic cancer cell panel viability, ATPlite luminescence, 48 h; series mostly up to 57.5 µM
Method in brief: as §2

[9] = test system: JEG-3; assay: as above; details: Gynecologic cancer cell panel viability, ATPlite luminescence, 48 h; series mostly up to 57.5 µM
Method in brief: as §2

[10] = test system: OV90; assay: as above; details: Gynecologic cancer cell panel viability, ATPlite luminescence, 48 h; series mostly up to 57.5 µM
Method in brief: as §2

[11] = test system: PA-1; assay: as above; details: Gynecologic cancer cell panel viability, ATPlite luminescence, 48 h; series mostly up to 57.5 µM
Method in brief: as §2

[12] = test system: SKOV3; assay: as above; details: Gynecologic cancer cell panel viability, ATPlite luminescence, 48 h; series mostly up to 57.5 µM
Method in brief: as §2

[13] = test system: Tov-21-G; assay: as above; details: Gynecologic cancer cell panel viability, ATPlite luminescence, 48 h; series mostly up to 57.5 µM
Method in brief: as §2

[14] = test system: C33A; assay: as above; details: Gynecologic cancer cell panel viability, ATPlite luminescence, 48 h; series mostly up to 57.5 µM
Method in brief: as §2

[15] = test system: Hek293T; assay: as above; details: Gynecologic cancer cell panel viability, ATPlite luminescence, 48 h, control line for the selectivity index; series mostly up to 57.5 µM
Method in brief: as §2

[16] = test system: Tov112D; assay: as above; details: Gynecologic cancer cell panel viability, ATPlite luminescence, 48 h; series mostly up to 57.5 µM
Method in brief: as §2

Measured: Potency
Potency is the fitted concentration of half-maximal effect.

O=C1NC(=O)[C@@H](c2cn3c4c(cccc24)CCC3)[C@H]1c1c[nH]c2ccccc12
active: [1] 3.32 µM | [2] 23500 nM | [3] 1.18 µM

C=CC(=O)Nc1ccc2ncnc(Nc3ccc(OCc4cccc(F)c4)c(Cl)c3)c2c1
inactive: [7] | [8] | [9] | [10] | [11] | [12]
active: [1] 3.72 µM | [4] 0.118 µM | [5] 33.2 nM | [6] 14.1 µM | [13] 10 µM

C=C(C)[C@@H]1CC[C@]2(C(=O)O)CC[C@]3(C)[C@H](CC[C@@H]4[C@@]5(C)CC[C@H](O)C(C)(C)[C@@H]5CC[C@]43C)[C@@H]12
inactive: [1] | [4] | [2] | [3] | [5]

Cn1cc(C[C@@H](N)C(=O)O)c2ccccc21
inactive: [1] | [4] | [2] | [3] | [5]

CC(C=CC(=O)NO)=C[C@@H](C)C(=O)c1ccc(N(C)C)cc1
active: [1] 8.33 µM | [4] 1.66 µM | [2] 166 nM | [3] 3.32 µM | [5] 743 nM

CCC(C=C[C@@H]1OC(=O)C=C[C@H]1C)=C[C@H](C)CC=CC(C)=C[C@@H](C)C(=O)[C@@H](C)[C@H](O)[C@@H](C)CC(C)=CC(=O)O
active: [1] 0.0984 µM | [2] 4.9 nM | [3] 0.022 µM

Cc1cnc(NC(=O)Nc2cc(Br)c(C)cc2OC[C@@H]2CNCCO2)cn1
inactive: [1] | [2] | [5]

CCCNC(=O)[C@H]1O[C@H]1C(=O)N[C@H](C(=O)N1CCC[C@@H]1C(=O)OC)C(C)CC (stereo not given in full)
active: [1] 20.9 µM | [4] 5.26 µM | [2] 3320 nM | [3] 18.7 µM | [5] 8330 nM

CC(=O)[C@]1(O)Cc2c(O)c3c(c(O)c2[C@@H](O[C@H]2C[C@H](N)[C@@H](O)[C@H](C)O2)C1)C(=O)c1ccccc1C3=O
active: [1] 0.662 µM | [4] 0.148 µM | [2] 105 nM | [3] 0.59 µM | [5] 83.3 nM

CCCCC(=O)O[C@]1(C(=O)CO)[C@@H](C)C[C@H]2[C@@H]3CCC4=CC(=O)C=C[C@]4(C)[C@@]3(F)[C@@H](O)C[C@@]21C
inactive: [1] | [4] | [2] | [3] | [5] | [14] | [6] | [7] | [8] | [15] | [9] | [10] | [11] | [13] | [16]

CC[C@H](CC[C@@H](C)[C@H]1CC[C@H]2[C@@H]3CC=C4C[C@@H](O)CC[C@]4(C)[C@@H]3CC[C@]12C)C(C)C
inactive: [1] | [4] | [2] | [3] | [5]

CCc1c(O)cc(O)c(C(=O)c2ccc(OCCN3CCOCC3)c(OC)c2)c1CC(=O)N(CCOC)CCOC
active: [3] 1.48 µM
inactive: [1]

CN(C)c1ccc2cc(C(=O)N[C@@H](CCCN=C(N)CCl)C(=O)NCc3ccccc3)ccc2c1
inactive: [1]
active: [2] 26400 nM | [3] 13.2 µM

CN(C)c1ccc(C(=O)NCCCCCCC(=O)NO)cc1
active: [1] 4.18 µM | [4] 1.66 µM | [2] 743 nM | [5] 662 nM

Cc1cnc(Nc2ccc(CN3CCOCC3)cc2)nc1Nc1cccc(S(=O)(=O)NC(C)(C)C)c1
active: [1] 13.2 µM | [4] 11.8 µM | [5] 10500 nM | [6] 8.91 µM | [8] 1 µM | [9] 17.8 µM | [10] 22.4 µM | [11] 1.58 µM | [12] 7.08 µM | [13] 2.24 µM | [16] 5.01 µM

Cn1cnc(=N)c2[nH]cnc21
active: [1] 14.8 µM | [4] 7.43 µM | [2] 209 nM | [3] 5.26 µM | [5] 296 nM
